# Compound activity as filed in PubChem BioAssay.
# A selection: hits, their analogues and other compounds. The true share with any hit is near 7.9%.
# KB-V1 MDR tox: qHTS assay for MDR1-selective chemotherapeutics: Primary screen using the drug-selected MDR subline cells KB-V1 | AID 1347076, 2019 | KB-V1 MDR cells viability, CellTiter-Glo, 72 h | 400,000 compounds, 3.4% hits | Potency, µM (doses to about 46.1 µM), hits mostly cytotoxic; further: on the % scale 0 is the no-effect control and ±100 the full control effect; nearly all actives have a fitted effect of over 60% in size
#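 Compound-treated KB-V1 multidrug-resistant cells, 72 h, 37 degrees C; viability by CellTiter-Glo. Fitted qHTS curves give the values.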
# HT1080NT lethal: qHTS for induction of synthetic lethality in tumor cells producing 2HG: qHTS for the HT-1080-NT fibrosarcoma cell line. HT-1080-NT fibrosarcoma viability, CellTiter-Glo ATP luminescence, 48 h. Potency, µM (series often up to 46.1 µM), for inactives: top-dose activity, negative = less viability, hits mostly cytotoxic. 360,000 compounds, 1.6% hits. AID 686970, 2013;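 further: NT is the 2HG producing partner of a matched IDH1 knockdown line; 0% = DMSO-treated cells and -100% = media-only wells without cells; nearly all actives have a fitted effect of over 55% in size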
#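 Viability of the 2HG-overproducing fibrosarcoma line after 48 hours of compound exposure at 37 degrees C was determined by luminescence with CellTiter-Glo, and concentration-effect curves were then fitted and categorized.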
# SW480 rereplic: A quantitative high throughput screen for small molecules that induce DNA re-replication in SW480 colon adenocarcinoma cells | SW480 DNA re-replication, Hoechst DNA content imaging, 48 h | Potency, µM (highest dose often 46.1 µM), inactives show at the top dose re-replication activation, usual class: activators | 340,000 compounds, 1.8% hits; further: % of control where 0% means no effect; nearly all actives have a fitted effect of over 55% in size
#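 Cells (250 per well) received 23 nL compound or DMSO by pin tool and were kept 48 hr at 37 C, 5% CO2. Nuclei were then stained with Hoechst for 40 min and scanned for DNA content.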
# HT1080 IDH1KD tx: qHTS for induction of synthetic lethality in tumor cells producing 2HG: qHTS for the HT-1080-IDH1KD cell line. AID 686971, 2013. 360,000 compounds, 2% hits. Potency, µM (doses to about 46.1 µM), for inactives: top-dose activity, negative = toxicity, actives largely listed as cytotoxic. HT-1080 IDH1 knockdown viability, ATP luminescence, 48 h;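 further: 0% = DMSO wells and -100% = cell-free medium wells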
#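 % activity derives from luminescence (CellTiter-Glo), normalised to DMSO and no-cell wells. HT-1080-IDH1KD cells, 750/well, had 48 h compound exposure at 37 °C.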
# KB-3-1 cytotox: qHTS assay for MDR1-selective chemotherapeutics: Primary screen using the parental adenocarcinoma cell KB-3-1; KB-3-1 viability, CellTiter-Glo ATP luminescence, 72 h; Potency, µM (top dose mostly 46.1 µM), hits mostly cytotoxic; 400,000 compounds, 1.4% hits; AID 1347075, 2019; further: on the % scale 0 is the no-effect control and ±100 the full control effect; nearly all actives have a fitted effect of over 60% in size
#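 Luminescent ATP read-out (CellTiter-Glo) measures survival of drug-naive KB-3-1 cells after 72 h compound exposure at 37 °C. Titration series was screened from lowest to highest concentration, with DMSO vehicle plates as background controls.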
# MCF10A rereplic: A quantitative high throughput screen for small molecules that induce DNA re-replication in MCF 10a normal breast cells; MCF 10A DNA re-replication, Hoechst nuclear intensity, 48 h; Potency, µM (series often up to 46.1 µM), inactives show top-dose activity, positive = re-replication, hits mostly activators; 350,000 compounds, 2.9% hits; AID 624296, 2012; further: % of control where 0% means no effect; nearly all actives have a fitted effect of over 50% in size
# An asterisk follows results filed as active; i = inactive; u = inconclusive; x = no result shown; ! = a repeat was not active; [ ] = dose if it differs, or a comment. The call rests on the fitted dose curve; in most records, active means well fitted curve in the direction sought with a large enough effect; inconclusive means small, poorly fitted or top-dose-only effect, or another doubt; inactive means no such curve, though single readings can be large; an effect the other way counts as inactive or inconclusive. Potency means the concentration at half of the fitted maximal effect.
SMILES,KB-V1 MDR tox,HT1080NT lethal,SW480 rereplic,HT1080 IDH1KD tx,KB-3-1 cytotox,MCF10A rereplic
O=C(NCCc1ccccc1Cl)c1sc2ncccc2c1-n1cccc1,i,x,x,x,i,x
O=C(NCc1ccc(Cl)cc1Cl)C1CCN(S(=O)(=O)c2ccc3c(c2)OCCCO3)CC1,3.3µM*,0%,-255%,-21%,u,-3%
CN(C)CCNC(=O)c1cccc2ccc(-c3ccc(-c4ccccc4)cc3)nc12,12µM*,-4%,u,u,u,u
O=C(CSc1nc(-c2cccs2)cc(C(F)(F)F)n1)Nc1cc(OCC(F)(F)C(F)F)cc([N+](=O)[O-])c1,16µM*,u,u,u,u,u
COc1ccc(C(CC(=O)Nc2ccc(Cl)cc2F)NC(=O)C(F)(F)F)cc1 (stereo not given),8.2µM*,u,-10%,u,i,2%
Cc1csc(NC(=O)c2nc(-c3ccccc3)n(-c3ccccc3)n2)n1,10µM*,4%,-5%,14%,u,7%
O=C(O)C(c1ccccc1)c1ccccc1,i,13%,4%,15%,i,30%
CCOC(=O)C1CCCN(C(=S)NC(=O)c2cc(Br)ccc2Cl)C1 (stereo not given),i,14%,16µM*,12%,i,7%
COc1ccc2nc(Nc3nc(CSc4nnc(C)s4)cc(=O)[nH]3)nc(C)c2c1,x,x,1%,x,x,-30%
COCc1cccc(-c2csc(C(C)(NC(C)=O)c3ccccc3)n2)c1 (stereo not given),i,5%,x,0%,i,x
CC1=NN(c2ccc(F)cc2)C(=O)C1C(c1cccc(O)c1)c1c(C)[nH]n(-c2ccc(F)cc2)c1=O (stereo not given),i,u,0%,-19%,i,u
COc1cc(-c2nc3ccccc3nc2-c2ccc(O)c(OC)c2)ccc1O,i,-2%,-7%,-20%,i,1%
COc1ccc(C(=O)NCCNc2nc3c(C)cccc3cc2C#N)cc1,i,1%,15%,1%,i,18µM*
O=C(COc1ccc(S(=O)(=O)NC2CCCCC2)cc1Cl)Nc1ccc2c(c1)OCO2,10µM*,u,2%,u,u,u
O=C(/C=C/c1ccccc1)Nc1cccc(S(=O)(=O)Nc2ccccc2F)c1,9.2µM*!,2%,11%,-13%,i,u
COc1ccc(CCNC(=O)c2c([S-])n(-c3ccc(C)cc3)c3cccc[n+]23)cc1,i,u,u,u,12µM*,11%
Cc1cccnc1NC(=S)Nc1ncccc1C,i,-8%,3%,-17%,u,0%
COc1ccccc1N1CCN(c2ccc([N+](=O)[O-])cc2Cl)CC1,5.8µM*,u,18µM*,u,16µM*,7.3µM*
CCOC(=O)C1CCN(Cc2cn3c(-c4ccc(OC)cc4)nnc3s2)CC1,i,x,x,x,i,x
CN(C(=O)c1ccc2c(=O)n3c(nc2c1)CCCCC3)c1cccc(Cl)c1,u,-7%,7%,-11%,i,9%
Cc1nonc1OCC(C)(COc1nonc1C)NC(=O)c1ccccc1,18µM*,-1%,0%,-3%,i,7%
COC(=O)c1c(C)[nH]c(C(=O)/C=C/c2ccccc2)c1C,12µM*,28%,-128%,u,i,-46%
O=S(=O)(c1ccc(Br)cc1)N1CCN(c2cc(-c3ccccc3)nc3ncnn23)CC1,13µM*,13%,-2%,-3%,u,24%
CN(c1cccc(NC(=O)CN(c2cccc(Cl)c2)S(=O)(=O)c2ccc(Cl)cc2)c1)S(C)(=O)=O,18µM*,-15%,x,-20%,u,17%
CC(Oc1ccc(Br)cc1Cl)C(=O)Nc1ccncc1 (stereo not given),i,u,-29%,16µM*,u,u
SMILES,KB-V1 MDR tox,HT1080NT lethal,SW480 rereplic,HT1080 IDH1KD tx,KB-3-1 cytotox,MCF10A rereplic
Cc1c(C)n(Cc2ccc(F)cc2)c2ccc(C(=O)N3CCN(c4ccc(F)cc4)CC3)cc12,i,x,x,x,i,x
CCOC(=O)c1c(NC(=O)COc2ncnc3ccccc23)sc(C(C)=O)c1C,i,-9%,-2%,-2%,i,u
Fc1ccc(CSc2nnc(-c3cnccn3)n2Cc2ccco2)cc1,i,0%,-2%,4%,i,3%
N#CC(C#N)=C1C=CC=CN1/C(=C\c1ccco1)C(=O)c1ccc(Cl)cc1,i,u,2.6µM*,u,i,1.6µM*
COc1cccc(C(=O)NOCc2ccccc2)c1OC,i,18%,-31%,7%,i,-1%
COc1cc2c(cc1[N+](=O)[O-])-c1ccc([N+](=O)[O-])cc1C2=NO,u,-14%,x,-17%,i,x
O=C(CN1CCN(S(=O)(=O)c2ccccc2)CC1)Nc1ccccc1Cl,x,-6%,1%,-3%,x,u
O=C(Nc1cc(F)ccc1F)c1cc2nc(-c3ccco3)cc(C(F)(F)Cl)n2n1,i,x,x,x,i,x
CCN1CCN(c2ccc(NC(=O)COc3ccc([N+](=O)[O-])cc3)cc2)CC1,i,8%,-3%,0%,i,6%
O=C(Nc1ccccc1Cl)C1CCCN(c2ncnc3c2nc2n3CCCCC2)C1 (stereo not given),7.3µM*,-23%,9%,-10%,i,u
Cc1ccc(NC(=O)c2ccc(Cl)c(NC(=O)c3cccs3)c2)cc1,i,u,29%,u,i,-16%
CCOc1cc(S(=O)(=O)NCc2ccc(OC)cc2)c(OCC)cc1-n1cnnn1,5.2µM*,13µM*,u,8.9µM*,i,u
COc1ccc(Nc2nc(-c3ccc(OC)cc3)cs2)cc1,u,-11%,-2%,-3%,i,-7%
O=C(NNS(=O)(=O)c1ccc(CCCl)cc1)C(O)(c1ccccc1)c1ccccc1,16µM*,-1%,-7%,8%,i,-7%
